Measurements published in PMC13494018.
A number with no mark means an inactive call. The rule behind the calls is not given here.

B1: d6r1_design_ppi_381_dldesign_0_cycle1_af2pred (protein)
chain: DEARAIIVSSLSEAAALDPAVAPLAMRAAALSINPATAAAAMAEAIAAMRAAGATVPEVAALADRAEAAA
B2: d6r1_design_ppi_911_dldesign_0_cycle1_af2pred (protein)
chain: GAAERTGRALANTAVAFAKSGSEEEAVAFATQMAEQIAALPGAEAAVARMAEELAKVLSPEAAAKVREAAAAILAKAAA
B3: d6r1_design_ppi_759_dldesign_0_cycle1_af2pred (protein)
chain: AAETERALRNAKAYATAAEHAAKAHPESPELKKLAAEAKAYYKKAAAAYAAGKKEEALKYAQKAIEKAAEAFSLLS
B4: d6r1_design_ppi_719_dldesign_0_cycle0_af2pred (protein)
chain: AAAAAAEAARQASAEKAKQLGLDLAEDARRLTEAGGSPAAVQAALNSAEAVARNLAAMGEVGKPFAEEVLKAAEEARKLAA
B5: d6r1_design_ppi_900_dldesign_0_cycle1_af2pred (protein)
chain: GEEAAREAEELERRAEELEELARRARELSAEELTEAALEAVRLANRAHALMTAGAPPEVAARLQEVAARALEAAERLSREAREKRA
B6: d6r1_design_ppi_807_dldesign_0_cycle1_af2pred (protein)
chain: AQAKRVSLAAALALLNSAIDAAADPKSAAALAEQAADLLESTGEAAPLGKKAKEAAKLLLEDPEKGKALAKEVAKKAAELLAKT
B7: d6r1_design_ppi_829_dldesign_0_cycle0_af2pred (protein)
chain: EEAKKKAEELIAEVKAYADAAAAAAAAAGAARGAAAAALAAAAIAGIKNIAKAAEEEIKEAAEDPEKQKEIAERAKENIDKILAVALG
B8: d6r1_design_ppi_695_dldesign_0_cycle1_af2pred (protein)
chain: EAAARQAAINAAALAVAKAVVDKAFADQSPAVVAGAKTMVTMIVNLYADPAKRPQAEALAENSHPAVREAVDAGLAAAAALAAA
B9: d6r1_design_ppi_812_dldesign_0_cycle0_af2pred (protein)
chain: SAELAERLRRISELFRKAIESGVEEAKRYVEEAAREFARLSGDEERGRELAREAKEAVELGEEGKEAVRAVAQRMLLYGAQAA
B10: d6r1_design_ppi_518_dldesign_0_cycle0_af2pred (protein)
chain: SAATLAQYNQLSGQASRLLMQAAQTGSVELAQQALQYAQQALQLAQQASANNAEGAKQLLEIAQATLAAVQ
B11: d6r1_design_ppi_397_dldesign_0_cycle1_af2pred (protein)
chain: GEEEEEKKRKEEIKKAIKEAAEKAKEAGPAETRPEIEAAEKLALEDPKAGMNRLLAIGAREPATAPYLVEGAEKVSALLKS
B12: d6r1_design_ppi_478_dldesign_0_cycle1_af2pred (protein)
chain: AAARAAAQQLLMEVAEELIKLGAKEAARLALRAIGLLLSDPAQGVAAAKEAAKKAKEEAPENGEELAKKLEEAAKLAAA
B13: d6r1_design_ppi_617_dldesign_0_cycle0_af2pred (protein)
chain: AAARAQALLNEALALLFEAAARSRDGAPILRAASLAAQGFLTGEAAPEALAYIEAVAKEHPEVRELILEAARLFAEAAAL
B14: d6r1_design_ppi_617_dldesign_0_cycle1_af2pred (protein)
chain: AAAQAQQLMNEALALLFEAARKAPDPSEILRAASKAAQGHLSGSLAEEALAYIREVAEKYPEVAELINEAAELYAQAAKL
B15: d6r1_design_ppi_468_dldesign_0_cycle1_af2pred (protein)
chain: AQAALDAAIAAARAAAALAREAGDDTAAAFFESAALVLEGGPANMPLAIRLTEAGIRSARARLDPATAAKVAALGEAAIAAARAAAAA
B16: d6r1_design_ppi_575_dldesign_0_cycle1_af2pred (protein)
chain: GAALAAQRAEAREVLARARAIEAQAQALAATQPAAAGIGSLARQAIELASRSLEEGLELLPSARALVEVAAGIVAAA
B17: d6r1_design_ppi_484_dldesign_0_cycle1_af2pred (protein)
chain: GEEAERESKEALERVRELLRRLNELAAQRAAHPAELRATAAALVEAGKEALANPNASEEAKQLGAFGVTLGQTVLAALDAAAA
B18: d6r1_design_ppi_377_dldesign_0_cycle1_af2pred (protein)
chain: MEDEELAEKIRERAKEAIAQIRASSPEQAALLAGTLVAEFGEWARSGTPEVAAVAHEEMNRVTGEAAKVIA
B19: d6r1_design_ppi_463_dldesign_0_cycle0_af2pred (protein)
chain: GLIEELLAEARAEVEAEIAARREEARRLAAEGEESEDTEEKRARAEELLAEAAEREAQADSIAAQAAFRRAAELTRQLAAAA
B20: d6r1_design_ppi_377_dldesign_0_cycle0_af2pred (protein)
chain: EEERRRAEELRRRAEEAIERIRASTPEEAARIAGELVAWLGEEARAGTPELAEEARREMARVTREAARVLA
B21: d6r1_design_ppi_463_dldesign_0_cycle1_af2pred (protein)
chain: GPFEAAYAEALAEVEAEIAALKAEAEKVAAAGKKTGKTAEAAAKAEELKAKAAELEAQKESIAAQRAFRRLAAQTAAQAAAA
B22: d6r1_design_ppi_398_dldesign_0_cycle0_af2pred (protein)
chain: STAASLATGARVIANLFERAIEAAADPATRAEAEGLARSAAEIGALIGPELAAIAEAGLAAIGDLAAMRAELERVRALAAAA
B23: d6r1_design_ppi_833_dldesign_0_cycle0_af2pred (protein)
chain: MTPMSAAVAAAEEAIAAATAADPERGGRIAQEAFRGLAQATAIYVTQGKAAGDAAAEELRKRFEAEKAKVEAEAA
B24: d6r1_design_ppi_575_dldesign_0_cycle0_af2pred (protein)
chain: SAEEEAAKEEAKAVLAQAEAILEQAKALAAQQPWAAGIAALARTAIRLAKESLEKGLELLPDAKALTEAAAGIVAAA
B25: d6r1_design_ppi_848_dldesign_0_cycle0_af2pred (protein)
chain: AAAETGLKILEATVQALLKNASKYSAEAVKKLSEVLKASAEAEAKAGGEKLKERAKEIKKLAEEAEKKAKEAAKAKAE
B26: d6r1_design_ppi_785_dldesign_0_cycle1_af2pred (protein)
chain: AAAASAAQTATITRAAVASGNTFDAARAGAEMLHYQDPAVGEEVAKTVEEAKKLSPEEAKAAILAKFDAIAARYA
B27: d6r1_design_ppi_373_dldesign_0_cycle1_af2pred (protein)
chain: EKEELIKKAKEALEKAKKAAKEAAADPELAKKAKKLAEEAKKAVEKAKKSGKEEAKKLAEKAKAAAAKAEAYALLAQGRAAA
B28: d6r1_design_ppi_887_dldesign_0_cycle1_af2pred (protein)
chain: AAVEEATAKAKELREKATKLALEGIRTGNQELVEKAKEKAEKAKELGESSNEEAKEYAKVALAVAEMAKAAL
B29: d6r1_design_ppi_658_dldesign_0_cycle1_af2pred (protein)
chain: LEEELEKAKNEAKLLLAEAAATLLATDAKGQKAAQLLAAAIAYLDTDPEQALKDAKEALKLVPDSEKVKKALEATEKALELKKKI
B30: d6r1_design_ppi_593_dldesign_0_cycle1_af2pred (protein)
chain: SKNVELAEKAQEVVKRAKEVGKLVPEKAEEIISTSNQALAYALNPHTVAKGEKLLEEATKLVEEAEKEAK
B31: d6r1_design_ppi_801_dldesign_0_cycle0_af2pred (protein)
chain: AALAALTAEANARANAILGRAFAEALARTRAGESPAPVFAAAAAELRRLGEESNPEGRAIADSGIALLQAAA
B32: d6r1_design_ppi_759_dldesign_0_cycle0_af2pred (protein)
chain: MAKVEQLLNNAKAYAGAAENAARTHSENPELQKLAKEAKEYYEKAEKAYKEGKLKEAEEYAKKAIEKAAEAFSLLQ
B33: d6r1_design_ppi_311_dldesign_0_cycle1_af2pred (protein)
chain: MTPEEVAARAAELLAWLRAQAALDPEMAALGAAGLELVLAHSPELAARAVRQLERARRMPPADALRVGALIAQAYAAQVERARA
B34: d6r1_design_ppi_583_dldesign_0_cycle1_af2pred (protein)
chain: MNIEELTALAEEHEAKAKALAAAGAPAIEVVSAATLAVRYYNEAAKLLAKIDPAKAKEYTAKAEAIRAAAAAYIRAQLARSAAA
B35: d6r1_design_ppi_761_dldesign_0_cycle0_af2pred (protein)
chain: AEEKERLKELAKFAKEALKKVEELRAAIKANADDPAAVAAARDAMIALAKEAAEKDAEVGNAVMIALGDPEKGVEKLKEVTEKLEKAA
B36: d6r1_design_ppi_821_dldesign_0_cycle1_af2pred (protein)
chain: AAAQARAEARALNERARALLAAAPVGRAAEAEALATRALGLALAHREAFSNAEMTDILRTLARAAGAARQQAA
B37: d6r1_design_ppi_699_dldesign_0_cycle1_af2pred (protein)
chain: EEEAKEKIREAAKEAAAAAKAQDPAHAPLIEAAAKEIAEAAEKGLVEAQEKANALARAHPEAAQHFSLIFAFAAQAYAEAR
B38: d6r1_design_ppi_848_dldesign_0_cycle1_af2pred (protein)
chain: AAGEKALEILKKTAQALLKNAPLLTAEAAAKLAKVIIDAAWAAAKKIGPEAEKVAKEVKALAKEAVAAAAAAAKARAA

Target: CD276, Q5ZPR3
Sequence (Q5ZPR3 whole entry): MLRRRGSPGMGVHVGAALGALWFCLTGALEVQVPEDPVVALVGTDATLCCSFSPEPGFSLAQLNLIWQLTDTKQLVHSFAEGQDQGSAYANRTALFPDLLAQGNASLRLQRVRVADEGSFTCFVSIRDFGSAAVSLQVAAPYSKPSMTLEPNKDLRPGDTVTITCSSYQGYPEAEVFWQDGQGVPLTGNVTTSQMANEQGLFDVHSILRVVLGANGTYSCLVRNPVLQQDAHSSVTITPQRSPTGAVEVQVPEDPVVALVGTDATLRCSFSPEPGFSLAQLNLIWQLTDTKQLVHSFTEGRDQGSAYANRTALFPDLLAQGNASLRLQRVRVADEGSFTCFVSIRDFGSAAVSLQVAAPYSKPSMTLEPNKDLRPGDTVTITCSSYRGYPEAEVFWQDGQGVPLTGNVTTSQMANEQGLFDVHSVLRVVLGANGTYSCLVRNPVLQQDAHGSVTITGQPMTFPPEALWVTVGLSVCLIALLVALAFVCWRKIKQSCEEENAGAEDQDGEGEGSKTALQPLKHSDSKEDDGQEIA

Binder	binding in a display sort
B1	not found
B2	not found
B3	not found
B4	not found
B5	not found
B6	not found
B7	not found
B8	not found
B9	not found
B10	not found
B11	not found
B12	not found
B13	not found
B14	not found
B15	not found
B16	not found
B17	not found
B18	not found
B19	not found

Binder	binding in a display sort
B20	not found
B21	not found
B22	not found
B23	not found
B24	not found
B25	not found
B26	not found
B27	not found
B28	not found
B29	not found
B30	not found
B31	not found
B32	not found
B33	not found
B34	not found
B35	not found
B36	not found
B37	not found
B38	not found
